According to PubChem BioAssay (EPA / NIEHS):
“And” between values parts separate entries of the source, which are not always exact repeats. Identical values can stand only once. Results filed as inconclusive are left out. The source holds several records for some structures; these can differ, active in one and inactive in another. The source made the active and inactive calls. The calls were made as follows, unless noted: active = hit-call score of the fitted dose curve at least 0.9, where 1 is the maximum; inactive = score below 0.9.

Legend:
[1] = CCTE_Shafer_MEA_dev_mutual_information_norm: CCTE's Neural Network Formation Assay for Mutual Information Normalization, Shafer Lab (AID 2284091);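 as to AC50: mutual information between electrodes summarised as area under curve across four recording days; potency is for a decrease in mutual information relative to DMSO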
In short: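 Developing rat cortical networks on 16-electrode MEA wells are treated throughout formation (DIV 0–12). Shared electrode information is recorded four times, converted to area-under-curve, and fitted for decreases against DMSO vehicle.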

[2] = CCTE_Shafer_MEA_dev_correlation_coefficient_mean: CCTE's Neural Network Formation Assay for Mean Correlation Coefficient, Shafer Lab (AID 2284093);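 as to AC50: well mean pairwise spike train correlation integrated as AUC over recording days 5 to 12; potency fitted for loss of correlation relative to DMSO vehicle wells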
In short: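 Primary rat cortical neurons on PEI-coated 48-well MEA plates (16 electrodes/well) were exposed from plating day 0 through DIV12, with compound renewed at DIV5 and 9. Pairwise spike correlations were averaged per well; trapezoidal AUC across DIV5, 7, 9, 12.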

[3] = CCTE_Mundy_HCI_Cortical_Synap_Neur_Matur_NeuriteSpotCountPerNeuriteLength: CCTE's Synaptogenesis and Neurite Maturation Assay in rat cortical cells for Neurite Spot Count per Neurite Length, Mundy Lab (AID 2284210)
In short: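 Primary rat cortical neurons, compound exposure DIV 7–12, 288.33 h endpoint. Hoechst, anti-MAP2 and anti-synaptophysin labelling; neurite-associated puncta per neurite length scored by automated imaging relative to DMSO controls.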

[4] = CCTE_Mundy_HCI_Cortical_Synap_Neur_Matur_BPCount: CCTE's Synaptogenesis and Neurite Maturation Assay in rat cortical cells for Branch Point Count, Mundy Lab (AID 2284211)
In short: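 Branch point number is quantified by automated imaging of fluorescently labelled neurites and synapses in rat primary cortical neurons exposed from DIV 7 to DIV 12. Activity is analysed relative to DMSO negative control.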

[5] = CCTE_Mundy_HCI_Cortical_NOG_NeuriteCount: CCTE's Neurite Outgrowth Assay in rat cortical cells for Neurite Count, Mundy Lab (AID 2284212);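 also: cells fixed about two days after chemical exposure began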
In short: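 Neurite number per cell from high-content imaging of betaIII-tubulin immunostaining, with Hoechst nuclear counterstain.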

[6] = CCTE_Mundy_HCI_Cortical_NOG_NeuriteLength: CCTE's Neurite Outgrowth Assay in rat cortical cells for Neurite Length, Mundy Lab (AID 2284213);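 as to AC50: neurites imaged about 48 to 50 h after chemical exposure began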
In short: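 Neurite length was read by high-content imaging of βIII-tubulin-labelled neurites in rat primary cortical cultures. Activity was fitted relative to DMSO.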

[7] = CCTE_Mundy_HCI_Cortical_Synap_Neur_Matur_NeuriteLength: CCTE's Synaptogenesis and Neurite Maturation Assay in rat cortical cells for Neurite Length, Mundy Lab (AID 2284214)
In short: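 Rat primary cortical cells were plated, treated with AraC at DIV 5 to arrest glial growth, then chemical-dosed with media change at DIV 7 through DIV 12. Fixed cells stained for MAP2, synaptophysin and Hoechst; neurite length quantified by high-content imaging.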

[8] = CCTE_Mundy_HCI_Cortical_Synap_Neur_Matur_NeuriteSpotCountPerNeuron: CCTE's Synaptogenesis and Neurite Maturation Assay in rat cortical cells for Neurite Spot Count per Neuron Count, Mundy Lab (AID 2284215)
In short: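 Read-out: neurite-associated synaptophysin puncta per neuron, imaged by high-content analysis after MAP2, synaptophysin and Hoechst staining. Rat primary cortical cultures, dosed DIV 7 through DIV 12; DMSO served as baseline.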

[9] = CCTE_Mundy_HCI_Cortical_Synap_Neur_Matur_SynapseCount: CCTE's Synaptogenesis and Neurite Maturation Assay in rat cortical cells for Synapse Count, Mundy Lab (AID 2284218)
In short: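 Rat primary cortical cells in 96-well plates received AraC at DIV 5 and were dosed with chemicals at DIV 7 with media change, through DIV 12 (288.33 h). Synapses per neuron counted by high-content imaging of MAP2/synaptophysin/Hoechst staining, versus DMSO baseline.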

[10] = CCTE_Mundy_HCI_Cortical_Synap_Neur_Matur_NeuriteCount: CCTE's Synaptogenesis and Neurite Maturation Assay in rat cortical cells for Neurite Count, Mundy Lab (AID 2284222)
In short: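 Rat cortical neurons, 96-well; AraC DIV 5; chemical + media change DIV 7; end DIV 12. Fix PFA/Hoechst, anti-MAP2 + anti-synaptophysin IF. HCI neurite count vs DMSO baseline.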

[11] = TAMU_PeakParms_SingleDonor1434_Chronotropy: Texas A&M University (TAMU) 1.5-hr Human Induced Pluripotent Stem Cell (iPSC)-derived Cardiomyocytes Calcium (Ca+2) Flux Assay for Cardiotoxicity: Chronotropy (changes in peak frequency) (AID 2284217); settings: actives raise or lower the signal
In short: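 Beat rate, as mean Ca2+-flux peak frequency, was read from donor 1434 iPSC cardiomyocytes 90 min after exposure to 0.2–100 uM test chemical (0.5% DMSO). Wells that stopped beating were excluded; EC05 from bidirectional DMSO-referenced fitting.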

[12] = CCTE_Shafer_MEA_acute_LDH: CCTE's Lactate Dehydrogenase Assay for Cytotoxicity in the Neural Acute Assay, Shafer Lab (AID 2284086; active = hit-call score of the fitted dose curve at least 0.9, where 1 is the maximum;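 also: active means LDH release rises above DMSO vehicle level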)
In short: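 Primary rat cortical neurons on 48-well MEA plates, treated on day 13 or 15 post-plating. After the 40-min recording with compound, medium LDH release was read by absorbance at 490 nm. Gain of signal was fitted against DMSO negative control.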

[13] = UKN2_HCS_IMR90_neural_migration: University of Konstanz (UKN) Leist Lab Neural Crest Cell Migration Assay in human induced IMR90 Pluripotent Stem Cells (UKN2) (AID 2284204); settings: actives raise or lower the signal
In short: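 Migration of human IMR90-derived neural crest cells into a stopper-defined gap is imaged after 24 h chemical treatment. Activity is fitted bidirectionally relative to DMSO.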

[14] = UKN4_HCS_LUHMES_neurite_outgrowth: University of Konstanz (UKN) Leist Lab Neurite Outgrowth Assay in human LUHMES cells (UKN4) (AID 2284206); settings: actives raise or lower the signal
In short: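 LUHMES neuronal precursors differentiated 2 days, replated without cAMP/GDNF, then exposed to chemicals for 24 h. Neurite area imaged by high-content microscopy after calcein-AM staining; Hoechst H-33342 marks viability. Bidirectional fit versus DMSO.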

[15] = IUF_NPC1b_proliferation_BrdU_72hr: Leibniz Research Institute for Environmental Medicine (IUF) 72-hour Neural Progenitor Cell Bromodeoxyuridine (BrdU) Proliferation Assay (NPC1b) (AID 2284207)
In short: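 Proliferation of primary human neural progenitor cells: 72 h compound treatment at 37C, 5% CO2, pH 7.2-7.6, in EGF/FGF-containing medium. Readout is BrdU uptake (last 16 h) by chemiluminescent ELISA, normalised to DMSO.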

[16] = IUF_NPC1_viability_72hr: Viability Assessment at 72 hours in the Leibniz Research Institute for Environmental Medicine (IUF) Neural Progenitor Cell Proliferation Assay (NPC1) (AID 2284209)
In short: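 Human fetal-cortex neural progenitor spheres (0.25–0.35 mm, one per well) grown in EGF/FGF proliferation medium at 37C, pH 7.2-7.6, exposed 72 h without renewal; viability read as alamar blue resazurin-to-resorufin fluorescence relative to DMSO.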

[17] = CCTE_Mundy_HCI_hN2_NOG_NeuriteCount: CCTE's Neurite Outgrowth Assay in human hN2 cells for Neurite Count, Mundy Lab (AID 2284219; active = hit-call score of the fitted dose curve at least 0.9, where 1 is the maximum)
In short: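 In this morphology assay, hNP1-derived neurons received test chemical 2 h post-plating and were fixed two days later in warm paraformaldehyde/sucrose containing Hoechst 33342. Neurites, labelled by rabbit anti-βIII-tubulin (1:800) and Alexa Fluor-488 (1:500), were counted automatically.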

[18] = CCTE_Mundy_HCI_hN2_NOG_NeuriteLength: CCTE's Neurite Outgrowth Assay in human hN2 cells for Neurite Length, Mundy Lab (AID 2284220; active = hit-call score of the fitted dose curve at least 0.9, where 1 is the maximum)
In short: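 Plate hNP1-derived neurons, then add chemical 2 h later as a 1/10 dilution. Stain with anti-βIII-tubulin then Alexa Fluor-488 secondary, and image automatically to measure neurite length.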

[19] = CCTE_Mundy_HCI_hN2_NOG_NeuronCount: CCTE's Neurite Outgrowth Assay in human hN2 cells for Neuron Count, Mundy Lab (AID 2284221; active = hit-call score of the fitted dose curve at least 0.9, where 1 is the maximum)
In short: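 Read-out is the number of betaIII-tubulin-positive neurons imaged by automated high-content analysis, with DMSO as negative control.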

[20] = IUF_NPC1a_proliferation_area_72hr: Leibniz Research Institute for Environmental Medicine (IUF) 72-hour Neural Progenitor Cell Proliferation Area Assay (NPC1a) (AID 2284208)
In short: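 hNPC spheres (human fetal cortex, GW 16-19), one per poly-Hema U-bottom well; EGF+FGF medium; dosed day 0, no re-dosing; 72 h, 37C, 5% CO2; phase-contrast sphere area; DMSO = baseline; minus-GF = positive ctrl.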

Measured: AC50

C[C@]12C=CC(=O)C=C1CC[C@H]1[C@@H]3C[C@@H](O)[C@](O)(C(=O)CO)[C@@]3(C)C[C@H](O)[C@@]12F
active: [2] 0.202 µM | [3] 23.9 µM | [4] 2.18 µM | [5] 22.7 µM | [6] 19.7 µM | [7] 2.59 µM | [8] 3 µM | [9] 4.2 µM | [10] 18.8 µM
inactive: [1]

CCN(CC)C(=S)SSC(=S)N(CC)CC
active: [1] 94.3 nM and 37.8 nM | [2] 110 nM and 63.3 nM | [11] 8.82 µM

OCCC(F)(F)C(F)(F)C(F)(F)C(F)(F)F
active: [2] 3.75 µM
inactive: [1]

c1ccc(C(O[C@@H]2CCCN(CCc3ccc4c(c3)OCO4)C2)c2ccccc2)cc1
inactive: [12]

C=CCc1cc(S(=O)(=O)c2ccc(O)c(CC=C)c2)ccc1O
inactive: [12]

Cn1c(=O)c2[nH]cnc2n(C)c1=O
inactive: [12]

OC[C@H]1O[C@@](CO)(O[C@H]2O[C@H](CO)[C@@H](O)[C@H](O)[C@H]2O)[C@@H](O)[C@@H]1O
inactive: [11]

CCCCC(CC)C(=O)OCCOCCOCCOC(=O)C(CC)CCCC (configuration not stated)
inactive: [12]

c1ccc2c(c1)-c1cccc3c1c-2cc1ccccc13
active: [1] 1.35 µM | [11] 4.53 µM
inactive: [2]

CCCC(CCC)C(=O)O
active: [14] 7760 µM | [15] 1040 µM | [16] 2090 µM
not listed: [12] | [20]
inactive: all other assays above

COCc1nnc(-c2ccc[n+]([O-])c2)n1-c1c(Cl)c(Cl)cc2[nH]c(=O)c(=O)[nH]c12
inactive: [12]

O=S(=O)(O)c1ccc(N=Nc2c(O)ccc3cc(S(=O)(=O)O)ccc23)cc1
inactive: [12]

OC(Cn1cncn1)(Cn1cncn1)c1ccc(F)cc1F
not listed: [11] | [12] | [13] | [14] | [15] | [16] | [19] | [20]
inactive: all other assays above

CC[C@H](C)C(=O)O[C@H]1C[C@H](O)C=C2C=C[C@H](C)[C@H](CC[C@@H](O)C[C@@H](O)CC(=O)O)[C@H]21
active: [1] 1.97 µM | [2] 4.32 µM

OC(CCl)CCl
inactive: [12]

FC(F)(F)C(F)(F)C(F)(F)C(F)(F)C(F)(F)C(F)(F)I
inactive: [1] | [2]

CCc1ccc(O)c(C(C)(C)C)c1
inactive: [12]

CCOc1ccc2[nH]cc(C(=O)NCc3ccccc3)c(=O)c2n1
inactive: [1] | [2]

CCCc1ccccc1
inactive: [12]

Cn1cc[nH]c1=S
not listed: [11] | [12] | [13] | [14] | [17] | [18] | [19]
inactive: all other assays above

OC(O)(C(F)C(O)(O)C(F)(F)F)C(F)(F)F
active: [2] 2.98 µM
inactive: [1] | [2]

FC(F)(F)COC(OCC(F)(F)F)OCC(F)(F)F
inactive: [1] | [2]

COc1cc2c(c(OC)c1OC)-c1ccc(OC)c(=O)cc1[C@@H](NC(C)=O)CC2
inactive: [3] | [11]
active: [1] 0.0238 µM | [2] 0.0234 µM | [4] 0.0374 µM | [5] 0.0172 µM | [6] 0.0124 µM | [7] 0.0354 µM | [8] 0.0297 µM | [9] 0.0302 µM | [17] 0.00966 µM | [18] 0.00931 µM | [19] 0.0262 µM | [10] 0.44 µM

O=C(Cl)C(F)(F)C(F)(F)C(F)(F)C(=O)Cl
inactive: [1] | [2]

Nc1ccn([C@@H]2O[C@H](CO)[C@@H](O)[C@@H]2O)c(=O)n1
active: [1] 89.3 nM and 97.6 nM | [2] 89.9 nM and 112 nM | [20] 0.109 µM | [16] 0.191 µM | [3] 23.2 µM | [4] 7.42 µM | [5] 9.69 µM and 4.75 µM | [6] 9.08 µM and 3.77 µM | [7] 11.9 µM | [8] 12.4 µM | [9] 12.4 µM | [10] 12.6 µM and 15 µM
inactive: [13] | [14] | [15] | [3] | [4] | [7] | [8] | [9]

CC(C)C(=O)Nc1ccc([N+](=O)[O-])c(C(F)(F)F)c1
inactive: [12] | [11]

NNC(=O)c1ccncc1
not listed: [11] | [12] | [13] | [14] | [15] | [16] | [19] | [20]
inactive: all other assays above

NC(=O)N1c2ccccc2C=Cc2ccccc21
active: [14] 150 µM
not listed: [11] | [12] | [15] | [16] | [20]
inactive: all other assays above

c1ccc2cc3ccccc3cc2c1
active: [11] 20.2 µM
not listed: [13] | [14] | [15] | [16] | [17] | [18] | [19] | [20]
inactive: all other assays above

OCc1ccccc1
inactive: [12]

NCC(F)(F)C(F)(F)C(F)(F)C(F)(F)F
inactive: [1] | [2]
